# Measured values reported in PubChem BioAssay (Tox21).
# Several values for one entry are separate records, joined by “and”; a condition that tells them apart may be missing. Equal entries are not always repeated. Inconclusive results are not listed. A call without a number means that no potency is given here. A structure can be active in one record and inactive in another. Activity calls are given as the source filed them. Unless noted, calls follow the shape of the dose curve; as a rule, active = well fitted curve in the direction sought with a large enough effect in the repeat runs; inconclusive = weak or mixed curves; inactive = no such curve, though single readings can be large; an effect the other way counts as inactive or inconclusive.
# Legend:
# [1] = target: Estrogen receptor (Homo sapiens) (UniProt P03372); experiment: qHTS assay to identify small molecule antagonists of the estrogen receptor alpha (ER-alpha) signaling pathway using the BG1 cell line in the presence of 0.1 nM 17-beta-estradiol (AID 1259244); also: nearly all actives have a fitted effect of over 50% in size; also: potency is read from the fitted curve at half-maximal effect
# In short: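 VM7Luc4E2 cells (endogenous full-length ER-alpha, stable 4xERE-luciferase) were grown 5 days in phenol red-free medium with charcoal-stripped FBS, then exposed 22 h at 37C to compounds plus 0.1 nM (final) 17beta-estradiol; ONE-Glo luminescence read-out.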
# [2] = qHTS assay to identify small molecule HDAC inhibitors (AID 1259364); also: nearly all actives have a fitted effect of over 45% in size; also: potency is read from the fitted curve at half-maximal effect
# In short: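 Wild-type HCT-116 cells were plated overnight, exposed to compounds for 2 h at 37 °C, then given HDAC-Glo class I/II luminogenic reagent for 30 min at room temperature before luminescence was read.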
# [3] = qHTS assay to identify small molecule agonists of the sonic hedgehog signaling (Shh) pathway - cell viability counter screen (AID 1259366); also: nearly all actives have a fitted effect of over 50% in size
# In short: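 After a 4hr attachment at 37C, NIH/3T3 cells bearing an integrated Gli1-driven luciferase reporter were dosed with compounds. Treatment lasted 24hr, with the final hour including CellTiter-Fluor for a fluorescence viability measurement.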
# [4] = qHTS assay to identify small molecule antagonists of the sonic hedgehog signaling (Shh) pathway - cell viability counter screen (AID 1259367); also: nearly all actives have a fitted effect of over 55% in size
# In short: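 NIH/3T3-derived Gli1-Luc reporter cells (2,000 per well) rested 4 hr at 37 C, then received DMSO compounds plus conditioned medium. After 23 hr of treatment, CellTiter-Fluor was added for 1 hr at 37C and fluorescence read.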
# [5] = qHTS assay to identify small molecule agonists of the sonic hedgehog signaling (Shh) pathway (AID 1259368; calls by dose curve; also: series mostly up to about 92 µM; nearly all actives have a fitted effect of over 15% in size)
# In short: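 NIH/3T3-derived 3T3Gli1-Luc cells carrying a stably integrated Gli1 response element–firefly luciferase reporter were plated, left 4 hr at 37 C, then given compounds in DMSO for 24 hr. Luminescence was read 30 min after adding luciferase reagent.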
# [6] = qHTS assay to identify small molecule antagonists of the sonic hedgehog signaling (Shh) pathway (AID 1259369; calls by dose curve; also: nearly all actives have a fitted effect of over 45% in size; also: potency is read from the fitted curve at half-maximal effect)
# In short: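 NIH/3T3-derived 3T3Gli1-Luc cells with stably integrated Gli1-Luc reporter were preincubated 4hr at 37 C, then given compounds in DMSO plus Shh conditioned medium and incubated 24hr. Firefly luciferase luminescence read after 30min reagent at room temperature.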
# [7] = target: Estrogen receptor beta (Homo sapiens) (UniProt Q92731); experiment: qHTS assay to identify small molecule agonists of the estrogen receptor beta (ER-beta) signaling pathway (AID 1259377; active = well fitted activation curve with a large enough effect in the signal ratio in the repeat runs, not every such curve was filed as active; the % refers to the signal ratio; also: potency is read from the fitted curve at half-maximal effect)
# In short: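 In HEK293T cells bearing a UAS-beta-lactamase reporter under ER-beta control, DMSO-delivered compounds were incubated for 16 hr at 37C. Activity was detected as fluorescence 2 hours after LiveBLAzer B/G FRET substrate addition.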
# [8] = target: Estrogen receptor beta (Homo sapiens) (UniProt Q92731); experiment: qHTS assay to identify small molecule antagonists of the estrogen receptor beta (ER-beta) signaling pathway (AID 1259378; active = well fitted inhibition curve with a large enough effect in the signal ratio in the repeat runs, not every such curve was filed as active; the % refers to the signal ratio)
# In short: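 ER-beta-UAS-bla HEK293T (GripTite) cells in 2% charcoal-stripped FBS medium were preincubated 6 hr at 37C, dosed with compound, then stimulated with 1 nM E2 (final) for 16 hr; beta-lactamase reporter read by B/G FRET fluorescence after 2 hr substrate loading.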
# [9] = qHTS assay to identify small molecule HDAC inhibitors - cell viability counter screen (AID 1259365); also: series mostly up to about 92 µM; nearly all actives have a fitted effect of over 50% in size
# In short: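 Following a 2hr exposure of overnight-plated wild-type HCT-116 cells to DMSO-delivered compounds, CellTiter-Glo was added and luminescence recorded after 30min at room temperature.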
# [10] = qHTS assay to identify small molecule phospholipidosis (PLD) inducers (AID 1259344; active = well fitted curve in the direction sought with a large enough effect; an effect the other way counts as inactive or inconclusive)
# In short: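 HepG2 cells on collagen I, attached 4 h at 37 C, were co-treated with compound and LipidTOX Red dye for 24 h at 37 C, then fixed with paraformaldehyde plus Hoechst 33342 and imaged by high-content microscopy for phospholipid accumulation.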
# Estrogen receptor (Homo sapiens), sequence (P03372 whole entry, looked up): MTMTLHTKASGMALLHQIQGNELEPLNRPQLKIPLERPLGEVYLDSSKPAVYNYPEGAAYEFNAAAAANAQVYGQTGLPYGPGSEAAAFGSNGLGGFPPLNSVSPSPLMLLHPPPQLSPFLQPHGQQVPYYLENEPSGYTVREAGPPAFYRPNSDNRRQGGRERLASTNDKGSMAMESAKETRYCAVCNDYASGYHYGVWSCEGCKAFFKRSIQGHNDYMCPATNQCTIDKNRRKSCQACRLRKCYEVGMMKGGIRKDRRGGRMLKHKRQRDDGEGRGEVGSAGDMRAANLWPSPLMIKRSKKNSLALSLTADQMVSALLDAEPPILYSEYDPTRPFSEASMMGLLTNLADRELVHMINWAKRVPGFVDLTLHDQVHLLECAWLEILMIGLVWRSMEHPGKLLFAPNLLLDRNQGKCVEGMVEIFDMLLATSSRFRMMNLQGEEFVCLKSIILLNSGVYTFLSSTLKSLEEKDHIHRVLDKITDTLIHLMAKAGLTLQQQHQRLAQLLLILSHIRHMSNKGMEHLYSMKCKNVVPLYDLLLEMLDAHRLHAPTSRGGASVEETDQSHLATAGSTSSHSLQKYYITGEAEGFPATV
# Estrogen receptor beta (Homo sapiens), sequence (Q92731 whole entry, looked up): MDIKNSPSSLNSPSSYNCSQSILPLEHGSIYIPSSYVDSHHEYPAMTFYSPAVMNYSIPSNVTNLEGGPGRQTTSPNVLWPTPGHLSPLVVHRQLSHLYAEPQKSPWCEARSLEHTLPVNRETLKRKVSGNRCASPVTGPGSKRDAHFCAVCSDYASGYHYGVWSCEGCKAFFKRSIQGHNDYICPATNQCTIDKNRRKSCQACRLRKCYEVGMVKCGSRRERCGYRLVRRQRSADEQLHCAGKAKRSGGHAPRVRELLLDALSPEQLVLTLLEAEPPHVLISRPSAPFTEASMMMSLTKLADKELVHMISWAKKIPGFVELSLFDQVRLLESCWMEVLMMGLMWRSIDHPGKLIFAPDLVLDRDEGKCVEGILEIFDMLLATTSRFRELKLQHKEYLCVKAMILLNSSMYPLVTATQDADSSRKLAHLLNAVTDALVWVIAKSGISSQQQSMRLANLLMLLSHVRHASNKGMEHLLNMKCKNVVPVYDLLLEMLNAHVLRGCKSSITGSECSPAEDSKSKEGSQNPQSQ
SMILES,Potency [1],Potency [2],Potency [3],Potency [4],outcome [5],Potency [6],Potency [7],outcome [8],outcome [9],outcome [10]
CCCCN(CCCC)SN(C)C(=O)Oc1cccc2c1OC(C)(C)C2,inactive,inactive,inactive,inactive,inactive,31.1 µM (active) and inactive,,,,
O=C(O)c1ccccn1,inactive,inactive,inactive,inactive,inactive,inactive,inactive,inactive,,
Cc1ccc(N)cc1N,inactive,inactive,inactive,inactive,,inactive,inactive,inactive,,
CC(C#N)CCC#N (centres undefined),inactive,inactive,inactive,inactive,inactive,inactive,inactive,inactive,,
Cn1cc(-c2ccccc2)c(=O)c(-c2cccc(C(F)(F)F)c2)c1,inactive,inactive,,,inactive,inactive,,,,
CCCCCCCCCl,inactive,inactive,inactive,inactive,inactive,inactive,inactive,inactive,,
ClCc1cccnc1,inactive,inactive,inactive,inactive,inactive,inactive,,,,
CCCN(CCC)N=O,inactive,inactive,inactive,inactive,inactive,inactive,inactive,inactive,inactive,
O=S(=O)(c1ccc(O)cc1)c1ccc(O)cc1,inactive,inactive,inactive,inactive,inactive,34.4 µM (active),4.35 µM (active) and 4.33 µM (active),inactive,inactive,
BrCCBr,inactive,inactive,inactive,inactive,inactive,inactive,inactive,inactive,inactive,
c1ccc(-c2ccccc2)cc1,inactive,inactive,inactive,inactive,inactive,inactive,inactive,inactive,,
CC(C)OC(=O)Nc1ccccc1,inactive,27.4 µM (active) and 24.3 µM (active),inactive,inactive,inactive,inactive,,,,
Cc1cccc([N+](=O)[O-])c1,inactive,inactive,inactive,inactive,inactive,inactive,,,,
O=NN1CCCC1,20.2 µM (active) and inactive,inactive,inactive,inactive,inactive,inactive,inactive,inactive,inactive,
COC(=O)NS(=O)(=O)c1ccc(N)cc1,inactive,inactive,inactive,inactive,inactive,inactive,inactive,inactive,,
O=NN1CCCCCCC1,inactive,inactive,inactive,inactive,inactive,inactive,,,,
COC(=O)NC(=S)Nc1ccccc1NC(=S)NC(=O)OC,inactive,inactive,inactive,inactive,inactive,inactive,inactive,inactive,inactive,
C1CC2OC2CC1C1CO1 (centres undefined),inactive,inactive,inactive,inactive,inactive,inactive,inactive,inactive,,
Cc1ccc([N+](=O)[O-])cc1C,inactive,inactive,inactive,inactive,inactive,inactive,inactive,inactive,inactive,
ClCCBr,inactive,inactive,inactive,inactive,inactive,inactive,inactive,inactive,inactive,
[O-][Cl+2]([O-])O,inactive,inactive,inactive,inactive,inactive,inactive,inactive,inactive,,
CCC[N+](=O)[O-],,inactive,inactive,inactive,inactive,inactive,inactive,inactive,inactive,
CN1C(=O)CN=C(c2ccccc2)c2cc(Cl)ccc21,,inactive,inactive,inactive,inactive,4.39 µM (active),,,inactive,inactive
Nc1ccc(Oc2ccc(N)cc2)cc1,,inactive,inactive,inactive,inactive,inactive,inactive,,inactive,
CC(C)C#N,,inactive,inactive,inactive,inactive,inactive,,,inactive,
CC(C)(Cl)Cl,,inactive,inactive,inactive,inactive,inactive,,,inactive,
Cc1cc(Cl)ccc1O,,inactive,inactive,inactive,inactive,2.65 µM (active),inactive,inactive,inactive,
COCCl,,inactive,inactive,inactive,inactive,16 µM (active) and inactive,inactive,inactive,,
